Most compounds without a hit are left out; they make up all but 2.2% or so of the library.
aSyn rescue = inhibitors of alpha-synuclein toxicity in yeast; Yeast expressing alpha-synuclein, growth rescue, BacTiter-Glo, 24 h; Potency, µM (highest dose often 46.1 µM), hits mostly activators; hit rate 0.14% among 370,000; further: nearly all actives have a fitted effect of over 65% in size
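Galactose-induced alpha-syn yeast (OD600=0.02, raffinose-pregrown) + pinned cpd, 24 hr, 30 deg C; growth by BacTiter-Glo luminescence. Growth restoration scores as activation.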
Mito fusion act = mitochondrial division inhibition or fusion activation; hit rate 0.23% among 320,000; S. cerevisiae fusion-defective mutant growth rescue, CellTiterGlo 48 h; Potency, µM (doses to about 46.1 µM), actives largely listed as activators; AID 485298; further: nearly all actives have a fitted effect of over 45% in size
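Compounds are tested for their ability to restore growth of mitochondrial fusion-defective yeast strains at non-permissive 37C in YPEG medium over 48 hours. Viability is quantified by luciferase luminescence.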
FUS yeast rescue = FUS proteinopathy suppression in yeast; S. cerevisiae FUS-expressing, growth rescue, OD600, 24 h; Potency, µM (doses to about 76.6 µM), actives largely listed as activators; hit rate 0.24% among 390,000; AID 1347120; further: nearly all actives have a fitted effect of over 55% in size
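Absorbance at 600 nm, taken 24hr after compound addition, measured rescue of FUS-yeast growth at 30C. Induction used 2% galactose with seeding at OD 0.005. Controls: CP55940 from 92uM final, DMSO only.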
TDP-43 yeast inh = inhibitors of TDP-43 toxicity in yeast. TDP-43 expressing yeast growth rescue, BacTiter-Glo, 24 h. Potency, µM (top dose mostly 46.1 µM), actives largely listed as activators. hit rate 1.8% among 410,000; further: nearly all actives have a fitted effect of over 50% in size
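In this qHTS, compounds that restore growth of yeast expressing TDP-43 appear as activators. Cells (OD600=0.02, galactose medium, raffinose-pregrown) are incubated with compound 24 hr at 30 deg C and growth is quantified by BacTiter-Glo.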
Abeta rescue = A-beta toxicity reversal in yeast; Potency, µM (series often up to 46.1 µM), hits mostly activators; hit rate 0.063% among 410,000; yeast expressing A-beta42, growth rescue, OD600, 48 h; response scale: 0% DMSO, 100% iron-clioquinol control; further: nearly all actives have a fitted effect of over 55% in size
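Yeast growth medium received pinned compounds, then yeast cells expressing toxic A-beta were added; plates incubated at 30 C for 48 hr. Growth read as absorbance at 600 nm, normalized to DMSO and equimolar FeCl3 plus clioquinol controls.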
Large screens that a line does not name were inactive. The call rests on the fitted dose curve; in most records, active means well fitted curve in the direction sought with a large enough effect; inconclusive means small, poorly fitted or top-dose-only effect, or another doubt; inactive means no such curve, though single readings can be large; an effect the other way counts as inactive or inconclusive.

Cc1ccc(NC(=O)[C@H]2CC(=O)O[C@@H]2c2ccccc2)c(C)c1	none (no result: aSyn rescue, Mito fusion act, TDP-43 yeast inh, Abeta rescue)
Cc1cc(C)c(S(=O)(=O)NCC(c2cccs2)S(=O)(=O)c2ccccc2)c(C)c1 (stereo not drawn)	TDP-43 yeast inh 2.8µM (no result: aSyn rescue, Mito fusion act)
COc1cccc(N2CCN(C3CC(=O)N(c4ccc(C)c(Cl)c4)C3=O)CC2)c1 (stereo not drawn)	none
C[N+]1=C(N)N[C@@]2(C=C3CCCCC3n3c(=O)n(-c4ccccc4)c(=O)n32)C1 (stereo partly drawn)	none (no result: aSyn rescue, Mito fusion act, TDP-43 yeast inh, Abeta rescue)
Cc1c(Cl)cccc1NC(=O)Cn1nnc(-c2nc(-c3ccccc3)no2)c1N	TDP-43 yeast inh inconclusive (no result: aSyn rescue, Mito fusion act)
CCCCOc1ccc(CNC(=O)CCCN2C(=O)CSc3c2c(C)nn3-c2ccccc2)cc1	FUS yeast rescue inconclusive, TDP-43 yeast inh 28µM (no result: aSyn rescue, Mito fusion act)
COc1ccc(CCNC(=O)c2ccc3c(c2)N(Cc2cc(C)ccc2C)C(=O)c2ccccc2S3=O)cc1OC (stereo not drawn)	none (no result: aSyn rescue, Mito fusion act)
COc1ccccc1N1CCN(C(=O)c2cc(=O)c3c(C)cc(C)cc3o2)CC1	Mito fusion act inconclusive, TDP-43 yeast inh 25µM
Cc1ccc(C(c2nnnn2Cc2ccccc2)N2CCN(Cc3ccncc3)CC2)cc1 (stereo not drawn)	none (no result: Mito fusion act, FUS yeast rescue, TDP-43 yeast inh, Abeta rescue)
CC(=O)c1ccc2c(c1)CC1(C2)Cc2cc3c(cc2C1)C(=O)CC3 (stereo not drawn)	TDP-43 yeast inh 16µM (no result: Mito fusion act, FUS yeast rescue)
c1ccc(CNc2ncnc3sc4c(c23)CCCC4)nc1	TDP-43 yeast inh 12.6µM
Cc1cccc2c1[nH]c1nc(N/N=C\c3ccco3)nnc12	none (no result: aSyn rescue, FUS yeast rescue, TDP-43 yeast inh, Abeta rescue)
Cc1cc(S(=O)(=O)Nc2noc3ccccc23)ccc1F	TDP-43 yeast inh 11µM
O=C(CCNS(=O)(=O)c1ccc(Br)s1)N1CCN(c2ccccc2)CC1	aSyn rescue inconclusive, TDP-43 yeast inh 18µM
CC1(C)CC(N2CCN(CCO)CC2)=CC(=S)N1	aSyn rescue 17.8µM, TDP-43 yeast inh inconclusive
CCOC(=O)c1cccc(N/C=C/C(=O)c2ccc(OC)c(OC)c2)c1	aSyn rescue 14.1µM, TDP-43 yeast inh inconclusive
Cc1c(NC(=O)C2CCCN(S(=O)(=O)c3ccc(F)cc3)C2)c(=O)n(-c2ccccc2)n1C (stereo not drawn)	none (no result: aSyn rescue, Mito fusion act, TDP-43 yeast inh, Abeta rescue)
COc1ccccc1N1CCN(C(=O)CNS(=O)(=O)c2ccc(Br)s2)CC1	none
Cc1ccccc1Nc1nc2ccccc2s1	TDP-43 yeast inh 20µM (no result: FUS yeast rescue)
COc1ccccc1N1CCN(C(=O)c2oc3ccccc3c2N)CC1	TDP-43 yeast inh 13µM (no result: aSyn rescue, Mito fusion act)
CCn1c(SCC(=O)Nc2ccccc2-c2ccccc2)nnc1-c1ccc(C)cc1	none (no result: aSyn rescue, Mito fusion act, TDP-43 yeast inh, Abeta rescue)
Cc1ccc(S(=O)(=O)C(CNS(=O)(=O)c2ccc(F)c(C)c2)c2cccs2)cc1 (stereo not drawn)	TDP-43 yeast inh inconclusive (no result: aSyn rescue, Mito fusion act)
CN(C1=C(NC(=O)c2ccccc2)C(=O)c2ccccc2C1=O)C1CCS(=O)(=O)C1 (stereo not drawn)	none
COc1ccc(Cl)cc1NS(=O)(=O)c1cc(Cl)ccc1OC	none
CCOC(=O)c1c(CCl)nc2ccccc2c1-c1ccccc1	none
COc1ccccc1N1CCN(C(=O)COc2cc(C)cc3oc(=O)cc(C)c23)CC1	none
COc1cccc(NC(=O)C(Cc2ccccc2)n2cccc2)c1 (stereo not drawn)	TDP-43 yeast inh 13µM
COc1ccc(CCNC(=O)C2c3ccccc3C(=O)N2Cc2ccccc2)cc1OC (stereo not drawn)	none (no result: aSyn rescue, Mito fusion act)
O=C(c1cc(=O)c2ccccc2o1)N1CCN(c2ccccc2F)CC1	TDP-43 yeast inh 14µM
O=C1C2C=CC=CC2=NC(=S)N1CCN1CCC(=C(c2ccc(F)cc2)c2ccc(F)cc2)CC1 (stereo not drawn)	Mito fusion act 5.8µM (no result: FUS yeast rescue, TDP-43 yeast inh, Abeta rescue)
CN(C)c1nc(-c2ccccc2)ncc1S(=O)(=O)c1ccccc1	TDP-43 yeast inh 15.8µM
CC1CC(C)CN(C(=O)c2cc3cc(Br)cc(Br)c3o2)C1 (stereo not drawn)	TDP-43 yeast inh 32µM
COc1cc(/C=N/NC(=S)NC2CC3C=CC2C3)cc(OC)c1OC (stereo not drawn)	Abeta rescue inconclusive
